From the supplement of paper PMC10849652
Of roughly 8,800 targets only a part is listed; those with a hit were picked by preference. About 0.5% of all pairs of compound and target were hits. A number with no mark means an inactive call.

How the values were obtained:
Assay in all cases: log2 fold change, soluble protein after heating vs DMSO (PISA); higher = thermal stabilisation; K562 lysate, 10 uM; active = over 0.2 and 3.5 SD of the protein, either way, in both replicates (recomputed)
alvocidib = compound: CN1CC[C@H](c2c(O)cc(O)c3c(=O)cc(-c4ccccc4Cl)oc23)[C@H](O)C1 [alvocidib]
Procedure, shortened: (§1)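 Log-two fold change in thermal stability relative to solvent controls is reported from duplicates. For each sample, crude K562 extract from dounce-homogenised pellets in PBS pH 7.4 with 1 mM MgCl2, at 1 mg/mL protein, was treated with 10 μM compound for 30 min. Aliquots heated for 3 min across 48°C-58°C were pooled, brought to 0.5% NP-40 at 4°C and cleared at 21,000xg for 90 min. The supernatant was quantified by TMTpro 16plex LC-MS/MS with channel sums equalised.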

Tubastatin A = compound: CN1CCc2c(c3ccccc3n2Cc2ccc(C(=O)NO)cc2)C1 [Tubastatin A]
Procedure, shortened: as §1

[1] = compound: CNC(=O)C1=CC=CC=C1NC2=NC(=NC=C2Cl)NC3=C(C=C(C=C3)N4CCOCC4)OC
Procedure, shortened: as §1

defactinib = compound: CNC(=O)c1ccc(Nc2ncc(C(F)(F)F)c(NCc3nccnc3N(C)S(C)(=O)=O)n2)cc1 [defactinib]
Procedure, shortened: as §1

[2] = compound: CNc1nc(-c2ccc3c(N)n[nH]c3c2)cc(N2C[C@@H](C(=O)NC3CCCCC3)CC[C@H]2C)n1
Procedure, shortened: as §1

encorafenib = compound: COC(=O)N[C@@H](C)CNc1nccc(-c2cn(C(C)C)nc2-c2cc(Cl)cc(NS(C)(=O)=O)c2F)n1 [encorafenib]
Procedure, shortened: as §1

[3] = compound: COC(=O)[C@H](CCSC)NC(=O)C1=C(C=C(C=C1)NC[C@H](CS)N)C2=CC=CC=C2
Procedure, shortened: as §1

alisertib = compound: COc1cc(Nc2ncc3c(n2)-c2ccc(Cl)cc2C(c2c(F)cccc2OC)=NC3)ccc1C(=O)O [alisertib]
Procedure, shortened: as §1

[4] = compound: COc1cc2nc(-c3cc(F)ccc3O)nc(N[C@@H]3CNC[C@H]3C(C)(C)O)c2cc1OC
Procedure, shortened: as §1

gefitinib = compound: COc1cc2ncnc(Nc3ccc(F)c(Cl)c3)c2cc1OCCCN1CCOCC1 [gefitinib]
Procedure, shortened: as §1

Chain of UniProt P49840 (P49840 whole entry, looked up): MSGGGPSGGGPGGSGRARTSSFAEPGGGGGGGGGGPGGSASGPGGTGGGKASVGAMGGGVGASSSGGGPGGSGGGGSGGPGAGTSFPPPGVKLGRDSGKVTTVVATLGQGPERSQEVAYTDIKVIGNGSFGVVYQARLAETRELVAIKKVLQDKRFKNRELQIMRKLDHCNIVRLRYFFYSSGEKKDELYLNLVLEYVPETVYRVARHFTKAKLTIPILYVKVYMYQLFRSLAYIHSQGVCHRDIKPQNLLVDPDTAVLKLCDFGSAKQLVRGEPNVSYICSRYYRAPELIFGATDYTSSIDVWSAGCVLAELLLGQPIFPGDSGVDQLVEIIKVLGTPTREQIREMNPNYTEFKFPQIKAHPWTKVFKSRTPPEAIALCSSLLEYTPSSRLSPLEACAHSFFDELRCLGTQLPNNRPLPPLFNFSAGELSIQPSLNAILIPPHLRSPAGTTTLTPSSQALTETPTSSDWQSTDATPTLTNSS
Chain of UniProt Q9NPR9 (Q9NPR9 whole entry, looked up): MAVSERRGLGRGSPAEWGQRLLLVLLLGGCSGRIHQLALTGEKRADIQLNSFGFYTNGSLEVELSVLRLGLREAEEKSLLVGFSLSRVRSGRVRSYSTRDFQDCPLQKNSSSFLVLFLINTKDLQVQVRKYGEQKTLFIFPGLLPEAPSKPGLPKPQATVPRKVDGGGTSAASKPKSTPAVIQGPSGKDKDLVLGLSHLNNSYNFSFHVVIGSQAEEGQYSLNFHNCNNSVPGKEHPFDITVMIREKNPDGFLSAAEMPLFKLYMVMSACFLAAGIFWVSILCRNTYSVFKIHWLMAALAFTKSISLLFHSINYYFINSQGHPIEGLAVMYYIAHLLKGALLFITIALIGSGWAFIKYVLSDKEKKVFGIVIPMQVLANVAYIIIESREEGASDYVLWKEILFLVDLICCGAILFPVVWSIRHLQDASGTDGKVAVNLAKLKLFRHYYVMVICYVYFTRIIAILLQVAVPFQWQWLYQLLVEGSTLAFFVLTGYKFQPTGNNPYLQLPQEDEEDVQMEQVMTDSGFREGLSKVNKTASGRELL
Chain of UniProt A6NDN3 (A6NDN3 whole entry, looked up): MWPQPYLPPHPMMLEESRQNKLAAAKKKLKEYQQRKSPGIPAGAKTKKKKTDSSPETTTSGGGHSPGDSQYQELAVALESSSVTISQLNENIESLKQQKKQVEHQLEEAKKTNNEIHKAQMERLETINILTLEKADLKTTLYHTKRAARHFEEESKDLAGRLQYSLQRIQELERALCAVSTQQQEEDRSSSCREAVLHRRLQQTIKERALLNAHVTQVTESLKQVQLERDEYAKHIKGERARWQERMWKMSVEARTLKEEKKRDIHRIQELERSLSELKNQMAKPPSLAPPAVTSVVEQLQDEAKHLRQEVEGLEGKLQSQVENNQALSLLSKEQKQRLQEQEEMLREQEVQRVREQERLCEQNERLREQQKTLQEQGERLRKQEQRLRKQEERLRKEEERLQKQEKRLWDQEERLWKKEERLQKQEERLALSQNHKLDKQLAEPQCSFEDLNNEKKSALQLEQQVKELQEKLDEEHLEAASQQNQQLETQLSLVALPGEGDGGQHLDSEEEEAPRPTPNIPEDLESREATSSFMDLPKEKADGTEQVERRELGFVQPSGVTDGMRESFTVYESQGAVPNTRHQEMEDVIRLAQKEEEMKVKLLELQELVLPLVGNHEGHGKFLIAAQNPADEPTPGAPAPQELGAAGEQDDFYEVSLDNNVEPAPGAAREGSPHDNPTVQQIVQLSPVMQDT
Chain of UniProt Q9H6D7 (Q9H6D7 whole entry, looked up): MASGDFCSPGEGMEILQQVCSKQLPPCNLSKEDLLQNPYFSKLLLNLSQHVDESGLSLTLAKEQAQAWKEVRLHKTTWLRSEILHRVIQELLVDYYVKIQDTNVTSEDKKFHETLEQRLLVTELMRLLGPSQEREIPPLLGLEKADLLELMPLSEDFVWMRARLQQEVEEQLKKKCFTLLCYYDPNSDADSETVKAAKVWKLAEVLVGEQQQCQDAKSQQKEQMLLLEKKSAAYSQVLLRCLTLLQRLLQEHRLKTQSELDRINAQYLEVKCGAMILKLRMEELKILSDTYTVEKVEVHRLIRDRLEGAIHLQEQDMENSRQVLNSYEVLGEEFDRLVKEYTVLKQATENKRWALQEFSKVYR
Chain of UniProt P20839 (P20839 whole entry, looked up): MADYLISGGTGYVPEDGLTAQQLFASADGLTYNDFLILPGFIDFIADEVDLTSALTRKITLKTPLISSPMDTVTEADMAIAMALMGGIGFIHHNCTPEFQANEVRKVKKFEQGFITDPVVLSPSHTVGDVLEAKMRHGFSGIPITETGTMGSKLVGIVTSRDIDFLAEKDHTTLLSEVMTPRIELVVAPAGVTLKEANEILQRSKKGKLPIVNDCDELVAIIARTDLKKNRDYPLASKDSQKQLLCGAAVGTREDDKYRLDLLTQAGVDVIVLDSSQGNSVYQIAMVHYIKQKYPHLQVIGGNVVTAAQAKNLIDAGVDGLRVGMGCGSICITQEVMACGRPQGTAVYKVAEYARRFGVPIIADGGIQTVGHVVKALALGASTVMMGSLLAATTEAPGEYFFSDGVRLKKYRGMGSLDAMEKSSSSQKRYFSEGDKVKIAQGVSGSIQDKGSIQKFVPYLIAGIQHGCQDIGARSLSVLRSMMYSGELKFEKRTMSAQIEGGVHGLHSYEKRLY
Chain of UniProt Q1KMD3 (Q1KMD3 whole entry, looked up): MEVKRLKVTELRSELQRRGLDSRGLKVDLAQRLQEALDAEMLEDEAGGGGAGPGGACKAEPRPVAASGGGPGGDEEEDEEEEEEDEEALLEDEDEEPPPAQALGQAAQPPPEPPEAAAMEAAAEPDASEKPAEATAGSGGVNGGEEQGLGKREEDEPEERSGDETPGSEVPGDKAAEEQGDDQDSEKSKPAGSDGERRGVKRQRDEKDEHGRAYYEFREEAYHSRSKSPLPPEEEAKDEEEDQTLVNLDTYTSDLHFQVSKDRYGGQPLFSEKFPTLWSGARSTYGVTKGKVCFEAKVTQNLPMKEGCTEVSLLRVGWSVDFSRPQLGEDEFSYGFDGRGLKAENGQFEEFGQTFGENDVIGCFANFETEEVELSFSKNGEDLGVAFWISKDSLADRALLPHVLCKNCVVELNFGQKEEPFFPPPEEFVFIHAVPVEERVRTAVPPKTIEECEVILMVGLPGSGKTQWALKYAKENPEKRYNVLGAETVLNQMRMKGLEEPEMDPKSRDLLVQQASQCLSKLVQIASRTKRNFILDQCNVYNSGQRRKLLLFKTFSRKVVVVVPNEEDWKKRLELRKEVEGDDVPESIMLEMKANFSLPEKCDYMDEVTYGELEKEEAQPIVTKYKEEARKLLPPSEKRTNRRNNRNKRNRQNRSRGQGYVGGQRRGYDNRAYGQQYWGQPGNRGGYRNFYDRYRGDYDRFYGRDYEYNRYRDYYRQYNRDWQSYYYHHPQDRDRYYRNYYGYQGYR
Chain of UniProt Q9NVR2 (Q9NVR2 whole entry, looked up): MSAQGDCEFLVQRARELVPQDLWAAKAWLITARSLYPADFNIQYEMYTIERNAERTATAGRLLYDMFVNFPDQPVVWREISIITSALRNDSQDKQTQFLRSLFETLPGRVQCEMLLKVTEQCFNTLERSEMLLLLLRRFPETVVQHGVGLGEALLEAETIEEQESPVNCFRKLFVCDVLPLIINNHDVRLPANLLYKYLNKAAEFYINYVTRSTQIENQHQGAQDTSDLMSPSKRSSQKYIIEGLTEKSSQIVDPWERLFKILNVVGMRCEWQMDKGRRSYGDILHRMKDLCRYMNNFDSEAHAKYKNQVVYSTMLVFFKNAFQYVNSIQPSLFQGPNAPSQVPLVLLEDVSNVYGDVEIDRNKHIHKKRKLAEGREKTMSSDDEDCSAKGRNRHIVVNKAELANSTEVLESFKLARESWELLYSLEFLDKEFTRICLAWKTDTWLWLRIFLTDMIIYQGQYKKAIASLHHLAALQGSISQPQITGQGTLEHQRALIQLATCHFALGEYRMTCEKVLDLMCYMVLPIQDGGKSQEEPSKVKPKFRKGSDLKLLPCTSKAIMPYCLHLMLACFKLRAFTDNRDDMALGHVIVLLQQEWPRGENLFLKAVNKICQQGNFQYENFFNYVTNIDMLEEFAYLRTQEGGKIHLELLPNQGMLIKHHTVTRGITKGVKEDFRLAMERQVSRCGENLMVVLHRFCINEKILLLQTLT
Chain of UniProt P25098 (P25098 whole entry, looked up): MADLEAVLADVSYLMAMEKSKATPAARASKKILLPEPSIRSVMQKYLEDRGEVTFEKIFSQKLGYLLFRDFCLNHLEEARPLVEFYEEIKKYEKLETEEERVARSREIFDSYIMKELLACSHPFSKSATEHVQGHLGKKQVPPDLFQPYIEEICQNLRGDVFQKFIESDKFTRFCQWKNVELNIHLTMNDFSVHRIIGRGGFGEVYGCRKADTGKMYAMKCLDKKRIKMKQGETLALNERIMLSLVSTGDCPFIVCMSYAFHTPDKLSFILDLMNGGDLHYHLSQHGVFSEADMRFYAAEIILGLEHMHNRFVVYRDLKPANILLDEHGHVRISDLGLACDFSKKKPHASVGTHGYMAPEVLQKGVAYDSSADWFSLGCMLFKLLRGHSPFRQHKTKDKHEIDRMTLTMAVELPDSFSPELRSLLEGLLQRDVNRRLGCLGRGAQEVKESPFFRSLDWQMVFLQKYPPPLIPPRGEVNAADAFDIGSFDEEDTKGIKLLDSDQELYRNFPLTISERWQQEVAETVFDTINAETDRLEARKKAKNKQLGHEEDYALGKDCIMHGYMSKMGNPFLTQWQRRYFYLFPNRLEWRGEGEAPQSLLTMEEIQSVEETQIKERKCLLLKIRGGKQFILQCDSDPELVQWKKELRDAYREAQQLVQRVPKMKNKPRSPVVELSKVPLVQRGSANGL
Chain of UniProt Q96AB3 (Q96AB3 whole entry, looked up): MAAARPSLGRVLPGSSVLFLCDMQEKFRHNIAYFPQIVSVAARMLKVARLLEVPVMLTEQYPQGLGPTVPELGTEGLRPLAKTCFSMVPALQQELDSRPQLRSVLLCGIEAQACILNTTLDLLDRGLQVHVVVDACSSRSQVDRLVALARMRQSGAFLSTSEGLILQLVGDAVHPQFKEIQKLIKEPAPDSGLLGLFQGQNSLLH

Row | Target | log2 fold change (alvocidib) | log2 fold change (Tubastatin A) | log2 fold change [1] | log2 fold change (defactinib) | log2 fold change [2] | log2 fold change (encorafenib) | log2 fold change [3] | log2 fold change (alisertib) | log2 fold change [4] | log2 fold change (gefitinib)
1 | HADHA (UniProt P40939) | -0.011 | -0.003 | 0.069 | -0.042 | 0.037 | -0.063 | 0.088 | -0.017 | -0.041 | 0.021
2 | HACE1 (UniProt Q8IYU2) | -0.177 | 0.006 | -0.042 | -0.06 | 0.278 | -0.057 | 0.18 | 0.061 | 0.045 | -0.152
3 | KHK isoform 2 (UniProt P50053) | 0.058 | -0.001 | -0.057 | -0.038 | -0.068 | 0.03 | -0.02 | 0.008 | 0.083 | -0.038
4 | IMPDH1 isoform 6 (UniProt P20839) | -0.009 | -0.226 (active) | 0.002 | -0.002 | 0.018 | -0.001 | -0.478 (active) | 0.004 | -0.002 | 0.005
5 | HMGB1 (UniProt P09429) | 0.126 | 0.059 | 0.01 | 0.074 | 0.046 | -0.006 | -0.09 | -0.043 | -0.025 | -0.131
6 | GRK2 (UniProt P25098) | 0.001 | -0.08 | 0.068 | 0.106 | 0.044 | 0.001 | 0.086 | -0.042 | 0.066 | -0.041
7 | HNRNPUL2 (UniProt Q1KMD3) | -0.001 | 0.007 | 0.004 | 0.002 | -0.009 | -0.023 | 0.105 | 0.009 | 0.019 | -0.023
8 | HAUS4 (UniProt Q9H6D7) | 0.007 | -0.116 | 0.007 | 0.014 | -0.005 | 0.002 | 0.012 | 0.008 | -0.017 | -0.022
9 | KBTBD4 isoform 2 (UniProt Q9NVX7) | -0.064 | -0.048 | -0.016 | 0.024 | 0.193 | 0.048 | -0.08 | -0.098 | -0.046 | 0.121
10 | HAUS2 (UniProt Q9NVX0) | 0.069 | -0.079 | 0.041 | -0.171 | -0.047 | 0.088 | 0.043 | -0.037 | 0.014 | -0.049
11 | GOLGA6B (UniProt A6NDN3) | -0.019 | -0.054 | -0.002 | 0.018 | -0.086 | -0.048 | -0.053 | -0.074 | 0.043 | 0.065
12 | GOLPH3 (UniProt Q9H4A6) | 0.001 | -0.123 | 0.075 | 0.015 | -0.1 | 0.051 | -0.6 (active) | -0.018 | -0.024 | -0.011
13 | HECTD4 (UniProt J3KPF0) | -0.027 | -0.075 | 0.001 | 0.012 | -0.017 | -0.072 | 0.146 | 0.013 | 0.045 | -0.043
14 | HNRNPLL (UniProt Q8WVV9) | 0.015 | -0.164 | 0.021 | 0.035 | -0.016 | 0.082 | -0.07 | -0.016 | 0.011 | -0.052
15 | INTS3 (UniProt Q68E01) | -0.003 | 0.012 | 0.003 | 0.012 | -0.002 | -0.027 | 0.072 | -0.031 | 0.005 | 0.047
16 | HDAC2 (UniProt Q92769) | -0.01 | -0.012 | -0.007 | 0.006 | 0.003 | -0.006 | 0.007 | 0.002 | 0 | 0.013
17 | HMBOX1 isoform 5 (UniProt Q6NT76) | -0.078 | -0.003 | -0.005 | 0.012 | 0.066 | -0.037 | -0.016 | -0.156 | 0.02 | -0.091
18 | ISOC2 (UniProt Q96AB3) | 0.004 | -0.017 | 0.076 | 0.121 | -0.024 | 0.014 | 0.122 | 0.022 | 0.043 | -0.045
19 | ILK (UniProt Q13418) | 0.002 | -0.084 | -0.002 | -0.026 | -0.061 | -0.032 | 0.038 | 0.007 | -0.04 | 0.013
20 | GPR108 (UniProt Q9NPR9) | -0.068 | -0.034 | 0.075 | 0 | 0.014 | 0.11 | -0.066 | 0.001 | 0.047 | 0.002
21 | IRF2BP1 (UniProt Q8IU81) | -0.029 | -0.047 | 0.095 | 0.045 | 0.091 | 0.025 | 0.117 | 0.042 | 0.038 | -0.003
22 | HDHD5 (UniProt Q9BXW7) | -0.097 | -0.078 | 0.041 | -0.069 | 0.034 | 0.026 | 0.024 | 0.031 | 0.012 | -0.063
23 | HLTF (UniProt Q14527) | -0.027 | -0.083 | -0.001 | 0.028 | 0.025 | 0.004 | 0.104 | 0.048 | 0.01 | 0.076
24 | GSE1 (UniProt Q14687) | -0.032 | -0.155 | 0.014 | -0.006 | -0.001 | 0.017 | 0.05 | -0.017 | 0.027 | 0.013
25 | GMDS (UniProt O60547) | 0.036 | -0.057 | -0.017 | 0.042 | 0.003 | -0.059 | 0.123 | 0.016 | 0.023 | -0.012
26 | INTS10 (UniProt Q9NVR2) | -0.009 | -0.143 | -0.033 | 0.016 | -0.045 | -0.017 | 0.043 | -0.093 | -0.097 | 0.049
27 | IFNGR1 (UniProt P15260) | -0.348 | 0.157 | -0.022 | -0.164 | 0.272 | -0.018 | -0.002 | 0.138 | 0.106 | -0.036
28 | GSK3A (UniProt P49840) | 0.53 (active) | -0.089 | 0.05 | 0.353 | -0.042 | 0.161 | -0.118 | -0.03 | -0.015 | 0.003
29 | HNRNPL (UniProt P14866) | 0.035 | -0.174 | 0.016 | 0.015 | -0.02 | 0 | 0.073 | -0.026 | -0.007 | -0.019
